Experimental findings from PubChem BioAssay (NCI) are described below.

A short description of experiment [1]: NCI Yeast Anticancer Drug Screen. Data for the rad50 strain (AID 155).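 Note: 0% = growth of vehicle-only cultures of the same strain.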 To be noted: S. cerevisiae rad50 strain growth inhibition; at 50.0 µM; active compounds read high. A digest of the protocol:
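Yeast carrying a defined DNA repair defect were exposed to test compounds, and growth was compared with vehicle-treated controls to give percent inhibition.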

Experiment [2] is described as follows: NCI Yeast Anticancer Drug Screen. Data for the mec2-1 strain (AID 157). Particulars: S. cerevisiae mec2-1 strain, at 50.0 µM, active compounds read high. The essentials:
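Strain: mec2-1 (DNA repair/cell cycle alteration). Compound exposure, then growth measured; inhibition expressed relative to vehicle.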

Experiment [3] in a line: NCI Yeast Anticancer Drug Screen. Data for the sgs1 mgt1 strain (AID 161).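 Note: 0% = growth of cultures given vehicle only.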 Particulars: S. cerevisiae sgs1 mgt1 strain, at 50.0 µM, active compounds read high. The essentials:
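Read-out: growth inhibition vs vehicle controls. Cells: mutant yeast strain deficient in DNA damage repair.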

Experiment [4] in a line: NCI Yeast Anticancer Drug Screen. Data for the cln2 rad14 strain (AID 165).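 Note: 0% = growth equal to vehicle treated cultures.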 To be noted: S. cerevisiae cln2 rad14 strain, at 50.0 µM, active compounds read high. A digest of the protocol:
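Compounds are applied to the cln2 rad14 yeast strain, and growth is then compared with that of vehicle-treated cultures to give inhibition.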

Experiment [5] in a line: NCI Yeast Anticancer Drug Screen. Data for the bub3 strain (AID 167). Particulars: S. cerevisiae bub3 mutant strain, at 50.0 µM, active compounds read high. The essentials:
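Compounds were applied to a genetically altered yeast strain carrying a cell-cycle control defect. Growth inhibition was scored against vehicle-treated controls.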

Experiment [6] in a line: NCI Yeast Anticancer Drug Screen. Data for the mlh1 rad18 strain (AID 175). Particulars: S. cerevisiae mlh1 rad18 strain growth inhibition; at 50.0 µM; active compounds read high. A digest of the protocol: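 Read-out is yeast growth inhibition, calculated against vehicle-only controls. The compound was applied to a strain engineered with DNA damage repair alterations.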

Structures are written as SMILES. This is part of a sample that, as a whole, favours compounds with a hit. Of some 79,000 tested, about 15% had one in any assay. A number with no mark means an inactive call. Active and inactive are the calls of the source. Cut-off read from the data, not from the text of the source: active = growth inhibition above about 70%; inactive = the rest.

`N#CCCN(CCC#N)CCN(CCN(CCC#N)CCC#N)CCN(CCC#N)CCC#N`: the growth inhibition in experiment [1] is -8.1%; in experiment [2], -0.25%; in experiment [3] it was -6.4%; in experiment [4], 2.1%; in experiment [5] it was -15.2%; in experiment [6], -10.8%.
As to `O=C1C=CSc2ccccc2N1`, the growth inhibition in experiment [1] is -2.4%; in experiment [2], 2.5%; in experiment [3] it was -2.15%; in experiment [4] it was 4.4%; in experiment [5], 2.45%; in experiment [6] it was 4.5%.
As for `CN1CCc2ccccc2/C(=C(/O)c2ccccc2)C1=O`, the growth inhibition in experiment [1] is 28.8%; in experiment [2], 7.15%; in experiment [3], 12.3%; in experiment [4] it was 24.9%; in experiment [5] it was 13.3%; in experiment [6], 10.1%.
As for `CC(C)(C)OC(=O)NC(Cc1ccccc1)NC(=O)NC(=O)OCc1ccccc1` (stereo not given), the growth inhibition in experiment [1] is -25.3%; in experiment [2], -9.85%; in experiment [3], -6.45%; in experiment [4], -0.65%; in experiment [5], -13.8%; in experiment [6] it was -27.1%.
For `O=C1NC2(CCN(Cc3ccccc3)CC2)Nc2ccccc21`, the growth inhibition in experiment [1] was -10.4%; in experiment [2], 1.6%; in experiment [3] it was -10.4%; in experiment [4] it was -24.1%; in experiment [5] it was 2.8%; in experiment [6], -6.75%.
With `COC(=O)C(=O)C(C(=O)C(=O)Nc1cc([N+](=O)[O-])ccc1[N+](=O)[O-])c1nc2ccc(C(=O)c3ccccc3)cc2[nH]c1=O` (stereo not given), the growth inhibition in experiment [1] was 29.7%; in experiment [2] it was 15.8%; in experiment [3], 4.1%; in experiment [4] it was -16.1%; in experiment [5], 40.6%; in experiment [6], 18.9%.
Take `COC(=O)c1ccccc1NC(OC)c1cccc([N+](=O)[O-])c1` (stereo not given): the growth inhibition in experiment [1] is 18.6%; in experiment [2], 13.4%; in experiment [3], 12.1%; in experiment [4] it was 17.7%; in experiment [5], 12.6%; in experiment [6] it was 5.55%.
Regarding `O=C(CC[n+]1ccccc1)Nc1ccc(F)cc1F`, the growth inhibition in experiment [1] was 11.4%; in experiment [2] it was -1.55%; in experiment [3], 26.1%; in experiment [4], 20.9%; in experiment [5], 33.6%; in experiment [6], 17.3%.
Turning to `O=CNCC1(c2ccccc2)CCN(Cc2ccccc2)CC1`, the growth inhibition was -2.4% in experiment [1]; -23.8% in experiment [2]; 3.4% in experiment [3]; 2.05% in experiment [4]; 3.55% in experiment [5]; 8.45% in experiment [6].
For `O=C(Nc1ccc(Cl)cc1[N+](=O)[O-])Oc1ccc(C(=O)OCc2ccccc2)cc1`, the growth inhibition in experiment [1] is 76.3% (active); in experiment [2], 75.1% (active); in experiment [3] it was 71.5% (active); in experiment [4], 48.5%; in experiment [5] it was 84.2% (active); in experiment [6], 78.1% (active).
On to `COCC(=O)Nc1ccccc1`, for which the growth inhibition is -13.5% in experiment [1]; 6.05% in experiment [2]; 2.1% in experiment [3]; 1.55% in experiment [4]; 6.8% in experiment [5]; -6% in experiment [6].
`COC(=O)[C@@]12C(=O)N[C@@H](Cc3ccccc3)[C@@H]1[C@H](C)C(C)=C[C@@H]2CO`: the growth inhibition in experiment [1] was -27.4%; in experiment [2], -45.3%; in experiment [3], -44.9%; in experiment [4], -27.8%; in experiment [5] it was -32.2%; in experiment [6] it was -24.3%.
As to `COc1ccc2c(c1OC)OC1CNc3cc(C)c(C)cc3N=C1C2` (stereo not given), the growth inhibition was 6.1% in experiment [1]; 3.35% in experiment [2]; 4.05% in experiment [3]; -42.2% in experiment [4]; 12.8% in experiment [5]; 7.35% in experiment [6].
Turning to `CC1OC2=N[C@@H]1C(=O)N[C@@H](C(C)C)C1=N[C@H](C(=O)N[C@@H](C(C)C)C3=N[C@H](C(=O)N[C@@H](C(C)C)C4=N[C@H](C(=O)N[C@H]2C(C)C)C(C)O4)C(C)O3)C(C)O1` (stereo not given in full), the growth inhibition is 6.9% in experiment [1]; 3.55% in experiment [2]; 3.55% in experiment [3]; 19.1% in experiment [4]; 14.8% in experiment [5]; 9.55% in experiment [6].
Take `O=C(O)C12C3CCC(CC3)C1(C(=O)O)C1CCC2C1` (stereo not given): the growth inhibition in experiment [1] was -57.6%; in experiment [2] it was -12.4%; in experiment [3], -12.1%; in experiment [4] it was -24.1%; in experiment [5], 5.05%; in experiment [6] it was -1.2%.
For the molecule `NCC(N)C(O)C(O)C(O)CO` (stereo not given), the growth inhibition was 5.65% in experiment [1]; -2.25% in experiment [2]; -2.85% in experiment [3]; -43.1% in experiment [4]; -16.4% in experiment [5]; 2.7% in experiment [6].
In the case of `CCN(CC)C1Oc2cc3c(cc2C(c2cccc(OC)c2OC)C1C)OCO3` (stereo not given), the growth inhibition in experiment [1] is 28.4%; in experiment [2], 28.8%; in experiment [3], 46.5%; in experiment [4], 41.7%; in experiment [5], 41.9%; in experiment [6] it was 63.3%.
For `O=C(NN1CCCCC1)NN1CCCCC1`, the growth inhibition in experiment [1] was 5.35%; in experiment [2] it was -2.5%; in experiment [3], 8.6%; in experiment [4], 20.1%; in experiment [5] it was 24%; in experiment [6], 18.2%.
Regarding `COc1ccc(C(=O)C(C)(c2nc3n(c2O)C(=N)N=N3)c2nc3n(c2O)C(=N)N=N3)cc1` (stereo not given), the growth inhibition in experiment [1] was -8.8%; in experiment [2] it was 4.45%; in experiment [3] it was 0.75%; in experiment [4], -8.85%; in experiment [5], 5.8%; in experiment [6], -7.95%.
Take `Cc1cccc(C(=O)NN)c1`: the growth inhibition was -4.15% in experiment [1]; 10.2% in experiment [2]; -20.2% in experiment [3]; -5.4% in experiment [4]; -0.2% in experiment [5]; -5.95% in experiment [6].
